# Compound activity (PubChem BioAssay)
# In the library only some 3.6% were active in any assay of this set; here they are far more common.
# FBPA Giardia inh: inhibitors of Giardia lamblia fructose-1,6-bisphosphate aldolase; A8B2U2; purified Giardia FBPA; AID 2451; actives 0.71% (n = 290,000); Potency, µM (series often up to 59.6 µM), inactives show top-dose activity, negative = inhibition, most hits filed as inhibitors; also: nearly all actives have a fitted effect of over 55% in size
#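 Giardia FBPA (40 nM reagent) was preincubated 10 min at RT with compound (up to 57.5 uM final), then substrate plus GAPDH/TPI/NAD/arsenate coupling system with diaphorase/resazurin was added; resorufin fluorescence (525/598 nm) was read after 20 min.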
# AmpC no deterg: AmpC beta-lactamase inhibition without detergent; Potency, µM (highest dose often 57.1 µM), inactives show at the highest dose activity change, negative = inhibition, actives largely listed as inhibitors; AmpC nitrocefin hydrolysis, absorbance 480 nm, 0.0001% Triton; actives 0.52% (n = 330,000); P00811;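 also: plate controls were no compound for no effect and no enzyme for full effect; nearly all actives have a fitted effect of over 20% in size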
# Target sequence (P00811 whole entry, looked up): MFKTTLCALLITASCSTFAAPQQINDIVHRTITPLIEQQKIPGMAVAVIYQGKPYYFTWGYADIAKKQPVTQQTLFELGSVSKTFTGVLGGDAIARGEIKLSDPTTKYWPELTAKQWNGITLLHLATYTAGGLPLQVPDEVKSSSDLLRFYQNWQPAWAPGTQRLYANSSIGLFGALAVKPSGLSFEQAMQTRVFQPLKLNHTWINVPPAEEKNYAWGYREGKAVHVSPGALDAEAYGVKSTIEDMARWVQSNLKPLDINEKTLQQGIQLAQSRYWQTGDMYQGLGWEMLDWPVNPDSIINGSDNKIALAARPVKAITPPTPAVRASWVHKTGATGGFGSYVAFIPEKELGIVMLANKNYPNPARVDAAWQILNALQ
#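 20 mM phosphate pH 7.0 + 0.01% (detergent screen) or 0.0001% Triton X-100; 5.3 nM AmpC reagent; cpd preinc 15 min RT; nitrocefin (800 uM stock) to start; A480 q20 s × 4 min; Activity was normalised to no-enzyme and no-compound control wells.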
# AmpC detergent: AmpC beta-lactamase inhibition with detergent present. AmpC hydrolysis of nitrocefin, absorbance 480 nm, 0.01% Triton. Potency, µM (series often up to 114 µM), for the others: at the top dose activity change, negative = inhibition, actives largely listed as inhibitors. actives 0.041% (n = 370,000);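 also: 0% = no-compound wells and -100% = no-enzyme wells; nearly all actives have a fitted effect of over 25% in size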
#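 20 mM phosphate pH 7.0 + 0.01% (detergent screen) or 0.0001% Triton X-100; 5.3 nM AmpC reagent; cpd preinc 15 min RT; nitrocefin (800 uM stock) to start; A480 q20 s × 4 min; Activity was normalised to no-enzyme and no-compound control wells.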
# Sm TGR block: S. mansoni TGR enzyme inhibition | purified TGR, DTNB reduction, TNB absorbance 405 nm | Q962Y6 | Potency, µM (highest dose often 114 µM), without a hit: top-dose activity change, negative = inhibition, usual class: inhibitors | actives 3% (n = 360,000); also: nearly all actives have a fitted effect of over 60% in size
#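 Kinetic colorimetric format: TGR-catalysed, NADPH-driven DTNB reduction monitored via TNB absorbance. Enzyme dispensed at 20 nM; compound exposure 15 min at room temperature before reaction start.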
# Active calls of the source: *; ? = inconclusive; . = not tested or not shown; [ ] = dose if it differs, or a comment. Calls follow the shape of the dose curve; as a rule, active = well fitted curve in the direction sought with a large enough effect; inconclusive = small, poorly fitted or top-dose-only effect, or another doubt; inactive = no such curve, though single readings can be large; an effect the other way counts as inactive or inconclusive. Unless noted, % is scaled to controls: 0 for no effect and ±100 for the full control effect; potency is read from the fitted curve at half-maximal effect.
SMILES,FBPA Giardia inh,AmpC no deterg,AmpC detergent,Sm TGR block
COc1ccc2[nH]c(C)c(C(=O)CN3CC(C)OC(C)C3)c2c1 (stereo not given),-9%,-29%,1%,-10%
Cc1cc(C)c(S(=O)(=O)Nc2ccc[nH]c2=O)c(C)c1,5.6µM*,-10%,0%,-10%
COc1ccc(N2CCN(c3oc(-c4ccccc4C)nc3S(=O)(=O)c3ccccc3)CC2)cc1,.,.,-2%,10%
Cc1cccc(-c2nnc(SCC(=O)c3ccc(O)cc3O)n2C)c1,0%,-16%,3%,6%
CCc1ccc(/C=N/NC(=O)c2c[nH]c3ccccc23)s1,-2%,22µM*,-1%,0%
O=C(CCl)NN=C(c1ccccc1)c1ccccc1,-8%,-25%,0%,11µM*
C=CCSc1nnc(N2C(=O)C(O)=C(C(=O)c3ccco3)C2c2ccccc2F)s1 (stereo not given),?,-47%,-5%,11µM*
Cc1ccccc1-n1c(O)c(C(c2ccncc2)c2c(O)n(-c3ccccc3C)c(=O)[nH]c2=O)c(=O)[nH]c1=O,-2%,-7%,-5%,1.1µM*
CCOC(=O)COc1cc(-n2c(=S)[nH]c3ccccc3c2=O)c(Cl)cc1Cl,-11%,18µM*,?,0%
Cc1ccc(C)n1-c1ccc(C(=O)Nc2ccccc2)cc1,-4%,-38%,-5%,25µM*
Cc1cc(C)cc(NC(=O)c2sc3nc[nH]c(=O)c3c2C)c1,.,.,5%,10%
COc1ccc(NC(=S)NC(NC(=O)CF)C(Cl)(Cl)Cl)c([N+](=O)[O-])c1 (stereo not given),-23%,-28%,?,40µM*
CCC(=O)NC(c1ccc(C)cc1)c1ccc2cccnc2c1O (stereo not given),-6%,-20%,-1%,3%
Cc1ccc(NCCC(=O)c2cccc([N+](=O)[O-])c2)c(C)c1,4%,20µM*,5%,0.5µM*
CCN1C(=O)C(O)(CC(=O)c2c(C)coc2C)c2ccccc21 (stereo not given),-9%,-4%,1%,-13%
Cc1cc(O)c(C(c2ccccc2)N2CCC(C)CC2)c(=O)n1Cc1ccco1 (stereo not given),.,.,-6%,28µM*
Cc1oc2c(CN3CCCCC3)c(O)ccc2c(=O)c1-c1ccc(Cl)cc1,-1%,-27%,?,3%
CCOc1ccc(C(=O)c2cn(CC(=O)Nc3cccc(OC)c3)c3cc4c(cc3c2=O)OCCO4)cc1,.,.,9%,0%
O=C(COC(=O)c1cc(=O)[nH]c(=O)[nH]1)Nc1ccccc1F,.,-21%,.,.
CC(=O)Oc1oc(-c2ccccc2)nc1C=Nc1ccccc1,.,-26%,2%,18µM*
CC(C)[C@H](NC(=O)c1ccccc1)C(=O)OCC(=O)c1ccc2c(c1)NC(=O)CO2,-4%,-19%,?,35µM*
O=C(OC1CCOC1=O)c1ccccc1C(=O)c1ccc(Cl)c([N+](=O)[O-])c1 (stereo not given),.,-29%,-7%,25µM*
COc1ccccc1NC1=C(Cl)C(=O)N(C2CCCCC2)C1=O,-2%,14µM*,3%,-11%
O=C1NC(=O)N(CCc2ccc(F)cc2)C(=O)/C1=C/c1cccs1,3%,-36%,?,?
Cc1ccc(/C=C/C(=O)N2CCN(S(=O)(=O)/C=C/c3ccccc3)CC2)o1,-15%,17%,-3%,14µM*
SMILES,FBPA Giardia inh,AmpC no deterg,AmpC detergent,Sm TGR block
Cc1cccc(NC(=O)COC(=O)C2COc3ccccc3O2)c1C (stereo not given),.,-19%,.,.
Cc1ccc(NC2=C/C(=N\S(=O)(=O)c3cccs3)c3ccccc3C2=O)c(C)c1,?,?,-3%,-31%
Cc1ccnc(NC(c2cc(C)ccc2O)c2ccc3cccnc3c2O)c1 (stereo not given),.,.,7%,0.35µM*
Cc1cccc(NC(=O)c2ccc(-c3ccccc3[N+](=O)[O-])o2)c1,-6%,-31%,2%,3.5µM*
COC(=O)c1ccccc1NC(=O)/C=C/c1ccco1,0%,-6%,-16%,40µM*
Cc1ccc(N/N=C/c2c(C)c(C#N)c(=O)n(C)c2O)cc1C,13µM*,9%,-8%,.
CCOc1ccccc1N1CCN(Cc2c(C)n(C)n(-c3ccccc3)c2=O)CC1,4%,-18%,1%,1%
CCOC(=O)c1c(N2C(=O)C=CC2=O)sc(C)c1C,-15%,-49%,-6%,0.45µM*
O=S(=O)(CCc1ccccc1)c1nnnn1-c1ccc(F)cc1Br,1%,.,.,.
CN1C(=O)CC(c2ccccc2)Nc2ccccc21 (stereo not given),-7%,-3%,5%,-3%
COC(=O)c1cccc(NC(N)=S)c1,-2%,-10%,3%,.
CC(C)Cc1nc2c(nnn2Cc2ccccc2F)c(=O)[nH]1,-1%,-22%,4%,12%
O=C(CCN1CCN(C(=O)c2ccccc2)CC1)c1ccc(Br)cc1,-6%,80%,2%,0.32µM*
CCc1cccc(C)c1NC(=O)Cn1ccn(-c2ccc(F)cc2)c(=O)c1=O,.,.,16%,-3%
CCOC(=O)c1c(N)sc(=S)c2c1CCC2,?,-36%,-5%,16µM*
C/C(=N/Nc1ccc(C(=O)O)cc1)c1ccc(O)c(O)c1O,7.1µM*,-7%,-6%,-22%
Cn1cc(S(=O)(=O)N2CCCCCC2)cc1C(=O)Nc1ccc(Cl)c(C(F)(F)F)c1,.,.,7%,1%
CC(C)C(=O)Nc1cccc(-c2cnc3ccccc3n2)c1,-4%,-7%,-13%,-3%
CCCOC1CCCN(C(=O)CCCn2nnnc2CN2CCOCC2)C1 (stereo not given),-6%,14%,-5%,-17%
Cc1cc(Cl)cc(Cl)c1OCC(=O)NCc1ccco1,-3%,2%,-13%,40µM*
CCOc1cc(C2NC(=O)N(C)C(C)=C2C(=O)OC)cc(Br)c1O (stereo not given),-4%,-10%,-2%,50µM*
COc1cc(CNc2ccc3[nH]c(=O)[nH]c3c2)cc(Br)c1OCC(=O)NC(C)(C)C,-12%,52%,?,13µM*
Cc1cccc[n+]1C1C(c2ccccc2)C(C#N)=C(C(=C=[N-])C#N)NC1(O)C1CC1 (stereo not given),?,-31%,-1%,5.6µM*
Cc1ccc(NCCC(=O)c2cccs2)cc1,2%,-15%,-2%,1.3µM*
CCC1c2ccc(C)n2CCN1C(=O)Nc1ccccc1C(=O)OC (stereo not given),13%,156%,5%,-32%
O=C(O)CCC(=O)CCC(=O)c1ccccc1,2%,1%,5%,45µM*
Cc1ccc(S(=O)(=O)N(C)C)cc1NC(=S)Nc1cccc2ccccc12,-9%,-34%,-2%,16µM*
CCOC(=O)/C=C/C(=O)OCC(=O)Nc1cccc(Br)c1,-1%,-21%,0%,18µM*
Cc1ccc(N2CC(NC(=O)C(=O)c3c[nH]c4ccccc34)CC2=O)cc1 (stereo not given),.,.,1%,2%
O=C(NC(=S)Nc1cccc2ncccc12)c1ccccc1,?,-16%,?,8.9µM*
